Sampled rows, rich in hits. Any-hit rate of the full collection: about 3.8%.
MITF act: activators of MITF-driven TRPM1 promoter reporter, primary screen, cell-based, SK-MEL-5, luciferase, single point. SK-MEL-5 TRPM1-promoter luciferase, 24 h; % of positive control, neutral wells = 0. activation, % at 12.5 µM. 300,000 compounds, 0.75% hits;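 active = mean activation of at least 80% with every replicate also reaching 80%; inconclusive = mean reaches 80% but some replicate falls short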;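 also: 0% = neutral control wells and 100% = parthenolide positive control wells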
esBAF inh: Bmi1 luciferase reporter increase in mESCs, primary screen, esBAF inhibitor project, mouse ES cells, Bmi1 luciferase knock-in, single point; 24 h; 100% = twice the neutral-well signal; reporter increase, % at 12.5 µM; 350,000 compounds, 2% hits; in the data active = activation above about 40%; inconclusive = no clear call, values can overlap the other calls;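 also: 0% = median of the plate's neutral control wells and 100% = double that signal; a rise in the Bmi1 reporter signal indicates esBAF inhibition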
HSF1 inhib: HSF1 inhibitors in luciferase reporter cells, primary screen, cell-based, NIH3T3, luminescence | NIH3T3-HGL HSE-luciferase, MG132-induced, luminescence 8 h; stronger effect = lower value | 300,000 compounds, 0.77% hits | AID 2098, 2009 | activity change, negative = inhibition, % at 7.5 µM (by protocol);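 active = more than half of replicate wells show activity change below -50%, luminescence cut by over half; inconclusive = some wells, but at most half, below -50%; inactive = no replicate well below -50%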;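 also: luciferase reports HSF-1 transcriptional activity via heat shock element; 0% = median of DMSO wells and -100% = zero luminescence signal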
HSF1 activator: HSF-1 activators, primary screen, NIH3T3-HGL cells, MG132 stress, luminescence, single point; activation, % at 9 µM; 300,000 compounds, 1.7% hits; NIH3T3-HGL HSF-1 luciferase reporter, 8 h; 100% = twice DMSO control signal;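 active = mean replicate activation of at least 50% with a set share of replicates each reaching 50%; inconclusive = only one of those two conditions met; inactive = mean below 50% and too few replicates reaching it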;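 also: 0% = median of the neutral control wells and 100% = twice that signal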
Wnt act: Wnt/beta-catenin pathway activators, primary screen, cell-based, plate reader, single point; Wnt/beta-catenin reporter cell assay, activator; activation, % at 9.35 µM; 300,000 compounds, 1.2% hits; AID 743398, 2014; in the data active = activation above about 30%, passing the limit was not always enough; inconclusive = no clear call, values can overlap the other calls;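 also: 0% = neutral control wells and 100% = positive control wells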
Starred values were filed as active, the others as inactive.

What do the screens show for `O=C(CCCCn1c(=O)[nH]c2ccsc2c1=O)NCc1cccnc1`?
HSF1 inhib: -55.5*; HSF1 activator: -67.9

What do the screens show for `Cc1ccc(-n2nnc3ccccc3c2=O)cc1C`?
MITF act: 86.0*; esBAF inh: 8.4; HSF1 inhib: 11.6; HSF1 activator: 28.5

Results for C[C@@H]1CN([C@H](C)CO)C(=O)c2cc(NS(=O)(=O)c3ccc(Cl)cc3)ccc2O[C@H]1CN(C)S(=O)(=O)c1cccs1 ?
esBAF inh: -0.8

What do the screens show for `COc1ccc(S(=O)(=O)Nc2cccc3c2O[C@@H](CN(C)C(=O)Nc2ccc4c(c2)OCO4)[C@H](C)CN([C@@H](C)CO)C3=O)cc1`?
esBAF inh: 3.6

Results for COc1cccc2cc(C(=O)OC3CCN(C)CC3)c(=O)oc12 ?
MITF act: 3.3; esBAF inh: 0.5; HSF1 inhib: -68.0*; HSF1 activator: -74.4; Wnt act: -1.3

Results for O=Cc1cccc(OC(=O)/C=C/c2ccco2)c1 ?
esBAF inh: 48.2*; HSF1 inhib: 20.9; HSF1 activator: 34.9; Wnt act: 9.2

Results for O=C(O)C(O)Cc1c[nH]c2ccccc12 (stereo not drawn) ?
MITF act: -1.9; esBAF inh: 14.5; Wnt act: -0.1

How did O=C(Nc1ccc(Cl)cc1Cl)c1cc2ccccc2o1 do in these assays?
esBAF inh: 0.0; HSF1 inhib: 28.7; HSF1 activator: 40.4; Wnt act: 14.2

Results for CC(C)CC(=O)NC(=S)Nc1cccc(NC(=O)c2ccccc2)c1 ?
MITF act: -12.0; HSF1 inhib: -0.1; HSF1 activator: 4.6; Wnt act: -0.8

What do the screens show for `CCCn1c(N)c(Sc2ccc(C)cc2)c(=O)n(CCC)c1=O`?
MITF act: -3.0; HSF1 inhib: 56.5; HSF1 activator: 72.8*; Wnt act: -0.9

Results for C[C@H](CO)N1C[C@H](C)[C@@H](CN(C)Cc2ccc3c(c2)OCO3)OCCCC[C@H](C)Oc2ccc(NS(=O)(=O)c3cn(C)cn3)cc2C1=O ?
esBAF inh: 4.5

What do the screens show for `CC(C)NC(=O)Nc1ccc2c(c1)C(=O)N([C@H](C)CO)C[C@@H](C)[C@H](CN(C)CC1CC1)OCCCC[C@@H](C)O2`?
esBAF inh: 1.4

What do the screens show for `C[C@H](CO)N1C[C@H](C)[C@H](CN(C)S(=O)(=O)c2cccs2)OCCCC[C@H](C)Oc2ccc(NC(=O)Cc3ccccc3)cc2C1=O`?
esBAF inh: 6.2

How did Cc1cc(C)nc(SCc2csc(-c3ccccc3)n2)n1 do in these assays?
MITF act: 113.2*; HSF1 inhib: 24.4; HSF1 activator: 47.5

What do the screens show for `CCOc1ccc(-c2cn(-c3ccc(OC)cc3)c(SC)n2)cc1`?
MITF act: inconclusive; esBAF inh: 64.6*; HSF1 inhib: 37.9; HSF1 activator: 61.7*

How did COc1ccc(/C=C/C(=O)Nc2ccccc2C(=O)N2CCCC2)cc1 do in these assays?
esBAF inh: 56.5*; HSF1 inhib: -18.0; HSF1 activator: -13.5

What do the screens show for `COc1cc(CC(=O)N(c2ccccc2)c2nc(C)cs2)cc(OC)c1OC`?
MITF act: -12.9; HSF1 inhib: 22.9; HSF1 activator: 61.6*; Wnt act: 1.0

Results for COc1cccc(CNC(=O)C[C@H]2CC[C@H](NC(C)=O)[C@H](CO)O2)c1 ?
esBAF inh: -1.7

What do the screens show for `CCOC(=O)c1sc2nc(-c3cccnc3)ccc2c1N`?
MITF act: 77.3; HSF1 inhib: 35.7; HSF1 activator: 74.6*; Wnt act: 51.9*

What do the screens show for `Cc1ccc(OCC(=O)N2CCc3ccccc3C2)c(C)c1`?
MITF act: 15.6; esBAF inh: 14.5; HSF1 inhib: 6.6; HSF1 activator: 10.1; Wnt act: 0.7

What do the screens show for `COc1ccc(F)cc1C(=O)C1CCCN(Cc2cccn2-c2ccccn2)C1` (stereo not drawn)?
MITF act: -19.2; esBAF inh: -3.7; HSF1 inhib: -64.3*; HSF1 activator: -70.6; Wnt act: -2.1

Results for Cc1noc(C)c1NC(=O)Nc1ccc2c(c1)CC(=O)N([C@@H](C)CO)C[C@@H](C)[C@H](CN(C)S(=O)(=O)c1ccc(Cl)cc1)O2 ?
esBAF inh: -2.6

What do the screens show for `CN(C)S(=O)(=O)c1cccc(-c2cn3cccnc3n2)c1`?
MITF act: -2.9; HSF1 inhib: -3.9; HSF1 activator: 5.3; Wnt act: -2.1

How did N#C[C@@H]1[C@@H](c2ccc(C#Cc3cccc(F)c3)cc2)[C@@H](CO)N1C(=O)C1CCCC1 do in these assays?
esBAF inh: 49.7*

What do the screens show for `C[C@@H]1CN([C@@H](C)CO)C(=O)c2cc(NC(=O)Cn3cnnn3)ccc2O[C@@H]1CN(C)S(C)(=O)=O`?
esBAF inh: -0.5

What do the screens show for `CCCNC(=O)Nc1ccc2c(c1)C(=O)N(C)C[C@@H](OC)[C@@H](C)CN(CCC)[C@@H](C)CO2`?
esBAF inh: 3.4

Results for Cc1onc(-c2c(F)cccc2Cl)c1C(=O)c1ccccc1 ?
HSF1 inhib: -60.9*; HSF1 activator: -70.6; Wnt act: -2.2

How did Cc1noc(C)c1NC(=O)N(C)C[C@@H]1OCCCC[C@H](C)Oc2ccc(NC(=O)c3ccncc3)cc2C(=O)N([C@H](C)CO)C[C@H]1C do in these assays?
esBAF inh: -4.9

How did Cc1cc(C)nc(NC(=O)c2cc3ccccc3o2)n1 do in these assays?
MITF act: -2.5; esBAF inh: -4.1; HSF1 inhib: -1.0; HSF1 activator: -0.3; Wnt act: 6.7

How did COc1ccc(NC(=O)N(C)C[C@@H]2Oc3ccc(NS(=O)(=O)c4cccs4)cc3C(=O)N([C@H](C)CO)C[C@H]2C)cc1 do in these assays?
esBAF inh: -4.4

What do the screens show for `CN(C)c1ccc(/C=C/C(=O)c2ccccc2)cc1[N+](=O)[O-]`?
MITF act: 33.5; esBAF inh: 62.2*; HSF1 inhib: 28.7; HSF1 activator: 45.4; Wnt act: 33.9*

What do the screens show for `CCc1ccc(CN(C)C(=O)CCc2nc3ccccc3n(-c3ccc(OC)cc3)c2=O)cc1`?
MITF act: -14.0; HSF1 inhib: 41.4; HSF1 activator: 70.3*; Wnt act: -1.3

How did COCCNc1oc(-c2ccc(Cl)cc2)nc1C#N do in these assays?
MITF act: 81.3*; HSF1 inhib: 22.1; HSF1 activator: 10.0; Wnt act: 43.1*

What do the screens show for `COc1cc(C=O)ccc1OCc1cccc(Br)c1`?
MITF act: inconclusive; HSF1 inhib: 24.5; HSF1 activator: 62.9*; Wnt act: 41.7*

Screens: PubChem, Broad Institute
